Among all 210,000 compounds or so, about 5,900 (2.8%) were called active. Not shown: some 5% with an inconclusive outcome. Calls come from the whole dose curve; as a rule, active = well fitted activation curve with a large enough effect; inconclusive = small, poorly fitted or top-dose-only effect; inactive = no such curve, though single readings can be large or run the other way. The list comes from a sample in which actives are over-represented; it also holds similar structures and randomly drawn compounds.
Experiment: qHTS Assay for Enhancers of SMN2 Splice Variant Expression; note: nearly all actives have a fitted effect of over 55% in size; for Activity change, positive = activation: % of control where 0% means no effect
Conditions: HEK293 SMN2-luciferase splicing reporter, luminescence, 30-36 h; series mostly up to 46.1 µM
Outline: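 HEK293 cells carry an SMN2 minigene-luciferase reporter in which exon 7 inclusion puts luciferase in frame. Cells were seeded at 2000 cells/well, attached for 10-12 hours, then exposed to compounds for 30-36 hours at 37C before ONE-Glo luminescence.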
Potency is the fitted concentration of half-maximal effect.

Potency, inactive:
CC(c1ccco1)N(C(=O)Nc1ccccc1)C1CCCCC1 (stereo unspecified), Cc1ccc(C(=O)OCc2nc(N)nc(Nc3ccccc3C)n2)cc1, Cc1noc(/C=C/N(C)C)c1S(=O)(=O)N1CCCC(C(=O)Nc2cccc(F)c2)C1 (stereo unspecified), CCc1nnc(NC(=O)c2cccs2)s1, C/C=C(\C)C(=O)OC1C(OC(=O)C2(C)OC2C)c2cc3ccc(=O)oc3cc2OC1(C)C (stereo unspecified), CC(NC(=O)c1cc(-c2ccccc2)on1)c1ccccc1 (stereo unspecified), CCCCCCn1nnc2sc(-c3ccccc3)cc2c1=O, COc1ccc(/C=C(\C#N)C(=O)ONC2=NCCCCC2)cc1, Cc1ccc(C(=O)Nc2nc(-c3ccccc3)ns2)cc1, COc1ccc(-c2nnco2)cc1OC, COc1ccc(N(C)C(=O)CCS(=O)(=O)c2cccc3nsnc23)cc1, COc1ccc(NC(=O)NC(C)c2c(-n3cccc3)sc(C)c2C)cc1OC (stereo unspecified), Cn1c(=O)c2c(-c3ccccc3Br)n(Cc3ccccc3)cc2n(C)c1=O, O=C(CSc1oc(-c2ccco2)nc1S(=O)(=O)c1ccccc1)c1ccc(Cl)cc1, CCCC12CN3CC(C)(CN(C1)C3c1ccccc1Cl)C2=O (stereo unspecified), COc1ccc(N2CCN(Cc3nc4c(c(=O)[nH]c(=O)n4C)n3Cc3ccc(Cl)cc3)CC2)cc1, COc1ccc(-c2noc(COc3ccc(Cl)c(C)c3)n2)cc1, Cn1c(=NC(=O)CSCC(=O)N2CCCCC2)sc2ccccc21, Cc1ccc(-c2noc(CN3CCN(Cc4ccccc4)CC3)n2)cc1, Cn1c(=NC(=O)CSCC(=O)N2CCOCC2)sc2ccccc21, COc1ccc(C(=O)CSc2nccc(=O)[nH]2)cc1, Cc1sc(C2C(C#N)=C(N)N(c3cccc(Cl)c3)C3=C2C(=O)CCC3)cc1CN1CCOCC1 (stereo unspecified), COc1ccc(CNC(=O)CS(=O)Cc2nc(-c3cccc(C)c3)oc2C)cc1 (stereo unspecified), COc1ccc(NC(=O)c2ccc(C#CC(C)(C)O)cc2)cc1, Cc1cc(C)cc(NS(=O)(=O)c2ccc3[nH]cc(C(=O)N4CCCCC4)c(=O)c3c2)c1, COc1ccc(Cc2nc(-c3ccccn3)no2)cc1OC, CC1CCN(C(=O)Cn2c(=O)n(-c3ccc(Cl)cc3)c(=O)c3c4c(sc32)CCC4)CC1, COc1cc(Br)cc2cc(S(=O)(=O)c3ccccc3)c(=O)oc12, CCOC(=O)c1c(C)oc2ccc(N(C(=O)c3ccncc3)S(=O)(=O)c3ccc(CC)cc3)cc12, COc1ccc(C(F)(F)F)cc1NC(=O)c1sc2nc(-c3cccs3)ccc2c1N, COCCNc1ncnc2ccc(-c3ccccc3CN(C)C)cc12, Cc1ccc(-c2nn(CCC(=O)Nc3ccc(OC(F)(F)F)cc3)c(=O)c3ccccc23)cc1, O=C(NCCc1ccccc1)c1ccc(OCCOc2ccccc2)cc1, COc1ccc(NC(=O)c2sc(N)nc2-c2ccccc2)cc1, CCCc1cc(=O)n2[nH]c(NCc3ccc(CC)cc3)nc2n1, S=C(Nc1cccc(Cl)c1)Nc1ccc2cn[nH]c2c1, O=C(c1cc(-c2ccc(F)cc2)on1)N1CCN(c2ccc(F)cc2)CC1, CCOC(=O)N1CCc2c(sc3c2c(=O)n(Cc2ccccc2)c(=O)n3CC(=O)Nc2cccc(C)c2)C1, CCCc1nc2c(c(=O)c3ccccc3n2C)c(=O)n1C1CCCCCC1, COc1cccc2cc(-c3nc(Cl)c4c5c(sc4n3)CC(C)CC5)c(=O)oc12 (stereo unspecified)

Potency, active:
Cc1cnc(NC(=O)C2CCCC2)s1 14.1 µM, Cc1cccc(/C(N)=N/OC(=O)c2ccccc2Cl)c1 11.2 µM, Cc1ccc(C(=O)Nc2ccc(C)c(S(=O)(=O)N(C)C)c2)s1 12.6 µM, Cc1ccc(-c2nc3ccccc3[nH]2)cc1N 3.16 µM, CC(C)C(=O)Nc1cccc(C(=O)Nc2ccc3c(c2)OCO3)c1 15.8 µM, O=C(O)c1ccc(N/N=C/c2cn(-c3ccccc3)nc2-c2cccs2)cc1 7.94 µM, CCN(CC)C(=O)c1sc2nc(-c3ccccc3)ccc2c1N 7.94 µM, Cc1ccc2nc(-c3cccc(Br)c3)cc(C(=O)Nn3cnnc3)c2c1 12.6 µM, COc1ccc2c(c1)CCc1c(C(=O)N3CCCC3)noc1-2 17.8 µM, CCOC(=O)c1ccc(-c2ccc(C(=O)Nc3cccnc3)o2)cc1 6.31 µM

Activity change, positive = activation, inactive:
COC(=O)N1C(/C=C/C=C/c2ccc(OC)cc2)=Cc2ccccc2C1CC(C)=O (stereo unspecified) -7.94% [at 9.22 µM]

Reference: PubChem BioAssay AID1458 (National Center for Advancing Translational Sciences (NCATS), 2008)
